As usually defined, the AC50 is the concentration at which the activity in the assay is half-maximal. One may read the viability as a read-out of living cells in per cent, often relative to untreated cells.

Results filed as inconclusive are left out. Activity calls are given as the source filed them.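 Rule for the calls, unless noted: active = compound raises GLP1 secretion from the human gut endocrine cells, with no numeric limit stated; inactive = the rest.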

The results in this text go back to PubChem BioAssay.

A short description of test [1]: Wnt pathway potentiators raising nuclear beta-catenin – imaging, WNT3A-conditioned medium, mouse C2C12, NPC library, primary screen (AID 1117326; in the data active = nuclear beta-catenin stimulation mostly above about 4.2%, no sharp cut-off; inactive = mostly below about 10%). Particulars: stronger effect = higher value.
The nature of test [2]: stimulators of insulin release from INS-1E, primary screen, cell-based, 5 mM glucose, NPC library (AID 1117329;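 active = compound raises insulin release from rat beta cells at 5 mM glucose, no numeric limit stated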). Particulars: rat INS-1E insulin secretion, at 10 µM, stronger effect = higher value.
A short description of test [3]: growth inhibition of GSK3B-pretreated HCT116 cells – cell-based, CellTiter-Glo, 0.2 to 20 µM (AID 1117336;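 active = compounds lowering colon cancer cell viability after pretreatment blocking the GSK3B kinase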). The settings on record: HCT116 viability after GSK3B inhibitor, at 20 µM, stronger effect = higher value. On the technique in general: In ATP-based viability assays light output follows the ATP content of the culture.
A short description of test [4]: inhibition of endothelial tube formation, primary screen, imaging, VEGF stimulated, CD31 staining, tube area, NPC library (AID 1117340;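 active = compound that reduces growth-factor-driven endothelial tube area in a mixed cell culture, no cutoff stated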). Particulars: VEGF-stimulated ADSC/ECFC co-culture, at 10 µM, stronger effect = higher value.
Test [5] in a line: GLP1 release stimulators, primary, NCI-H716, NPC library (AID 1117341). The settings on record: NCI-H716 cells, at 10 µM, stronger effect = higher value.
Test [6] can be described thus: HCT116 colon cancer cell growth inhibition, primary screen, CellTiter-Glo luminescence, NPC library (AID 1117342;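 active = compounds that lower survival of HCT116 colon cancer cells in the luminescence readout, no numeric limit stated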). The settings on record: at 20 µM (top of the series).
Test [7] can be described thus: reduced SW480 viability measured with CellTiter-Glo, NPC library, primary (AID 1117343;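 active = compounds that lower viability of the colon cancer cells in the luminescence readout, with no numeric limit stated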). The settings on record: CellTiter-Glo luminescence; at 20 µM (top of the series) unless noted.
Test [8] in a line: NPC library primary testing for decreased DLD-1 cell viability via CellTiter-Glo (AID 1117346;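 active = compounds that lower survival of DLD-1 colon cancer cells in the luminescence readout, no cutoff given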). Particulars: DLD-1 viability, CellTiter-Glo luminescence; at 20 µM (top of the series).
Test [9] in a line: viability loss in pontine glioma line – cell-based, JHH-DIPG-1, MIPE4.0, CellTiter-Glo, qHTS, dose response (AID 1347062; cut-off not given, nearly all actives have AC50 up to about 27 µM;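 for AC50: cells exposed to compound for two days before readout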). Particulars: JHH-DIPG-1 viability, CellTiter-Glo ATP luminescence.
A short description of test [10]: viability loss in pontine glioma line – cell-based, SU-DIPG-IV, MIPE4.0, CellTiter-Glo, qHTS, dose response (AID 1347063; cut-off not given, nearly all actives have AC50 up to about 30 µM;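 note: compound exposure lasted 48 hours before the viability readout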). Particulars: CellTiter-Glo ATP luminescence.
Test [11] can be described thus: growth inhibition of DIPG cells – cell-based, MIPE4.0 library, CellTiter-Glo luminescence, qHTS (AID 1347066; cut-off not given, nearly all actives have AC50 up to about 30 µM;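 note: cells exposed to compound for 48 hours before readout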). Particulars: SU-DIPG-VI viability, CellTiter-Glo ATP luminescence.
Test [12] in a line: growth inhibition of DIPG cells – cell-based, MIPE5.0 library, qHTS (AID 1347068; cut-off not given, nearly all actives have IC50 up to about 30 µM). The settings on record: SU-DIPG-XXV viability. A general note: qHTS replaces the single test concentration by a dilution series.
The nature of test [13]: P. berghei load reduction in hepatocytes – cell-based, HepG2, luciferase luminescence, HepG2 viability, primary screen (AID 624349; in the data active = parasite load remaining mostly below about 12%, no sharp cut-off; inactive = mostly above about 10%;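 note: 100% = mean of DMSO negative control wells on the same plate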). The settings on record: P. berghei liver stage in HepG2, luciferase luminescence, concentration not given here; parasite load remaining: stronger effect = lower value; viability: measured here: HepG2 viability without parasites.
Test [14] can be described thus: viability loss in pontine glioma line – cell-based, SU-DIPG-XXV, MIPE5.0, CellTiter-Glo, qHTS, dose response (AID 1347065; cut-off not given, nearly all actives have AC50 up to about 26 µM;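 note: cells exposed to compound for 48 hours before ATP readout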). Particulars: CellTiter-Glo ATP luminescence.
Test [15] in a line: JHH-DIPG-1 glioma cell viability, MIPE5.0 library, CellTiter-Glo luminescence, qHTS (AID 1347067; cut-off not given, nearly all actives have AC50 up to about 26 µM;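 note: cells exposed to compound for 48 hours before readout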). The settings on record: JHH-DIPG-1 glioma viability, CellTiter-Glo ATP luminescence.
A short description of test [16]: viability loss with induced miR-34 in A549 – imaging, A549 dox-inducible miR-34, nuclei and caspase counts, primary screen (AID 1347080;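 active = compounds whose cell count with miR-34 switched on is under 0.7 times the count with it off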). Particulars: A549 miR-34 inducible, Hoechst nuclei count, 48 h.
The nature of test [17]: MELAS cybrid and Rieske KO viability enhancers – cell-based, MELAS cybrids, Rieske KO mouse fibroblasts, CellTiter-Glo, primary screen (AID 1508586;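 active = mean z-score across replicates of 1.96 or higher in either the MELAS or the Rieske mutant cell line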;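 note: z relative to plate mean and SD of compound and empty wells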). Particulars: low glucose.
Test [18] can be described thus: galactose survival enhancers in mitochondrial complex I cybrids – cell-based, galactose medium, ATP luminescence, primary screen (AID 1645843;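 active = z-score of at least 1.8 in each of two replicates, scored against plate mean and spread of sample wells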;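 note: positive z means more ATP and so rescue of galactose-driven cybrid death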). The settings on record: complex I mutant cybrid cells, 72 h, stronger effect = higher value.
The mark [19] stands for this setting: stronger effect = lower value, cell number ratio, induced over uninduced.
The mark [20] stands for this setting: measured here: relative caspase fold change +Dox/-Dox.
[21] abbreviates: measured here: total cells with miR-34 induction, stronger effect = lower value.
[22] abbreviates: measured here: total cells without miR-34 induction.
The mark [23] stands for this setting: MELAS cybrid survival, CellTiter-Glo 48 h, stronger effect = higher value.
The mark [24] stands for this setting: Rieske KO mouse fibroblast survival, CellTiter-Glo 72 h.

As for `CN(C)[C@@H](CCOc1cccc2ccccc12)c1ccccc1`, the nuclear beta-catenin stimulation in [1] (at 10 µM) was 0.1% (inactive); in test [1] (stimulation, at 2 µM), -0.4%. The insulin secretion stimulation in test [2] is 9.9% (inactive). Besides, the viability decrease in [3] is 89.7% (active). For the same compound, in [4], the tube area decrease is 20.5% (inactive). Also, the GLP1 secretion stimulation in test [5] is 6% (inactive). Also, the inhibition of viability in test [6] is 91.5% (active). Besides, the viability decrease (inhibition) in test [7] was 103% (active); in test [8], 67% (active). Also, the AC50 is 20.9 µM (active) in test [9] and 23.5 µM (active) in [10].

As to `CCCCC(CC)COC(=O)C(C#N)=C(c1ccccc1)c1ccccc1` (stereo not given), the nuclear beta-catenin stimulation is -0.2% (inactive) in test [1] (at 10 µM) and 0.7% in test [1] (stimulation, at 2 µM). Also, the insulin secretion stimulation in [2] was -1.3% (inactive). In addition, the viability decrease in test [3] was 51.7% (active). In addition, the tube area decrease in [4] was 19.7% (active). Moreover, in [5], the GLP1 secretion stimulation was -1.3% (inactive). Besides, the inhibition of viability in test [6] is 43.8% (inactive). Moreover, the results for the viability decrease (inhibition) in [7] and in test [8] were 28.2% (inactive) and 56.9% (active), respectively. For the same compound, the outcome in [9], in test [10], in test [11] and in [12] was inactive.

Take `CC(=O)O[C@@]12CO[C@@H]1C[C@H](O)[C@@]1(C)C(=O)[C@H](O)C3=C(C)[C@@H](OC(=O)[C@H](O)[C@@H](NC(=O)OC(C)(C)C)c4ccccc4)C[C@@](O)([C@@H](OC(=O)c4ccccc4)[C@H]21)C3(C)C`: the parasite load remaining in test [13] was 80.3% (inactive). The viability in [13] amounted to 114%. In addition, the nuclear beta-catenin stimulation in test [1] (at 10 µM) is 66.2% (active); in test [1] (stimulation, at 2 µM), 49.3%. For the same compound, in test [2], the insulin secretion stimulation was -0.6% (inactive). Further, in test [3], the viability decrease is 71.8% (active). Further, the tube area decrease in test [4] was 98.1% (active). Further, in test [5], the GLP1 secretion stimulation was -0.5% (inactive). The inhibition of viability in test [6] is 58.9% (active). In addition, the viability decrease (inhibition) in test [7] was 36.5% (active); in test [8], 31.8% (active). The AC50 in [14] is 0.00209 µM (active). The compound was called inactive in test [15] and in test [12]. Further, the fold change is 0.999 (inactive) in [16] (setting [19]) and 0.907 in test [16] (setting [20]). In addition, the cell count in test [16] (setting [21]) and in [16] (setting [22]) was 2910 throughout. The figures for the z-score in [17] (setting [23]), in test [17] (setting [24]) and in [18] were -1.22 (inactive), 0.541 and -0.435 (inactive), respectively.

Turning to `CCCCCCCCCCCCCCCC(=O)O`, the nuclear beta-catenin stimulation in test [1] (at 10 µM) was 0.3% (inactive); in test [1] (stimulation, at 2 µM) it was 1.7%. Further, the insulin secretion stimulation in [2] was 2.3% (inactive). Besides, in test [3], the viability decrease was 2.25% (inactive). Moreover, the tube area decrease in [4] is -25.4% (inactive). For the same compound, the GLP1 secretion stimulation in test [5] is 0.3% (inactive). Besides, the inhibition of viability in [6] is -38.8% (inactive). Moreover, the viability decrease (inhibition) was 32.7% (inactive) in test [7] and 8.5% (inactive) in [8]. Further, the results for the fold change in [16] (setting [19]) and in [16] (setting [20]) were 1.03 (inactive) and 1.12, respectively. In addition, the cell count in [16] (setting [21]) worked out at 5900; in test [16] (setting [22]), 5710.

On to `CCCCCCCCOc1ccccc1C(=O)Nc1ccc(C(=O)OCC[N+](C)(CC)CC)cc1`, for which the nuclear beta-catenin stimulation was 4.2% (inactive) in test [1] (at 10 µM) and 0.1% in [1] (stimulation, at 2 µM). Besides, the insulin secretion stimulation in [2] was 15.7% (inactive). In test [3], the viability decrease was 99.7% (active). In test [4], the tube area decrease was 101% (active). Also, the GLP1 secretion stimulation in [5] is -3.3% (inactive). Further, in [6], the inhibition of viability is 98.4% (active). The viability decrease (inhibition) is 88.6% (active) in test [7] and 99% (active) in test [8]. For the same compound, the AC50 in [9] was 23.5 µM (active); in test [10], 18.7 µM (active). For the same compound, the fold change in test [16] (setting [19]) is 0.913 (inactive); in test [16] (setting [20]) it was 0.694. Also, the cell count in test [16] (setting [21]) was 7980; in test [16] (setting [22]) it was 8740. Also, the figures for the z-score in [17] (setting [23]) and in [17] (setting [24]) were -0.155 (inactive) and -0.0436, respectively.
